{"source": "PubChem BioAssay AID1865", "about": "(National Center for Advancing Translational Sciences (NCATS), 2009)", "note": "In all, about 280,000 compounds went through this assay and about 540 (0.19%) were called active. Where a call stands in place of a potency, no number is given. Not shown: some 2% with an inconclusive outcome. This is one part of a sample in which actives are shown more often than they occur. Calls follow the shape of the dose curve; as a rule, active = well fitted activation curve with a large enough effect; inconclusive = small, poorly fitted or top-dose-only effect; inactive = flat fitted curve, though single readings scatter. Potency is read from the fitted curve at half-maximal effect.", "data": [{"assay": "Quantitative High-Throughput Screen for Regulators of Epigenetic Control; also: nearly all actives have a fitted effect of over 60% in size", "conditions": "murine LDR cells, GFP reporter derepression, 30 h; series mostly up to 53.9 µM", "method_in_brief": "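In this reporter-derepression format, murine cells bearing a silenced integrated CMV-GFP locus incubate with test compound (30 h, 37 C), then are washed and imaged; fluorescent objects of 20–120 um count as induced cells.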", "values": [{"smiles": "COc1cc(OC)c(OC)cc1/C=C/c1nc2cc3ccccc3cc2c(=O)n1-c1ccc(F)c(Cl)c1", "Potency": "inactive"}, {"smiles": "COc1ccc(Cn2c(C(=O)O)c(CNCc3cccc(OC)c3)c3ccc(C)cc32)cc1", "Potency": "inactive"}, {"smiles": "CCOC(=O)c1ccc(NC(=O)C2CCN(S(=O)(=O)c3ccc4c(c3)CCCC(=O)N4)CC2)cc1", "Potency": "inactive"}, {"smiles": "Cc1cs/c(=N\\N=C\\c2ccc(O)cc2)n1Cc1ccco1", "Potency": "inactive"}, {"smiles": "CC(=O)Nc1cccc(Oc2cc(C#N)c(C#N)cc2N2CCOCC2)c1", "Potency": "inactive"}, {"smiles": "Cc1nn(C(C)C(=O)NCCc2ccccc2)c(=O)c2c1sc1ccccc12", "note": "(stereo unspecified)", "Potency": "inactive"}, {"smiles": "CSc1ccccc1-c1nnc(NC(=O)c2ccc3c(c2)OCCO3)o1", "Potency": "inactive"}, {"smiles": "Cc1ccc(C)c(N2CCN(C(=O)Cn3nc(C)c4sc5ccccc5c4c3=O)CC2)c1", "Potency": "inactive"}, {"smiles": "Fc1ccc(Nc2nc(SCc3ccccc3Cl)nc3ccccc23)cc1", "Potency": "inactive"}, {"smiles": "Cc1cc(C)cc(NS(=O)(=O)c2ccc(-c3cc(C)no3)s2)c1", "Potency": "inactive"}, {"smiles": "CC1Cc2cc(S(=O)(=O)CCC(=O)Nc3ccc(F)c(Cl)c3)ccc2N1C(=O)C1CC1", "note": "(stereo unspecified)", "Potency": "inactive"}, {"smiles": "Cc1ccc(CCNC(=O)Cn2c(-c3cccs3)cc3cc(F)ccc32)cc1", "Potency": "inactive"}, {"smiles": "CCN1CCN(c2ncnc3c2cnn3-c2ccc(C)c(C)c2)CC1", "Potency": "inactive"}, {"smiles": "Cc1ccc2nc(-c3ccccn3)cc(C(=O)Nc3ccc4c(c3)OCO4)c2c1", "Potency": "15.8 µM (active)"}, {"smiles": "O=c1nc2s/c(=C\\c3ccco3)c(=O)n2nc1Cc1ccccc1", "Potency": "inactive"}, {"smiles": "COc1ccc(-c2cccc(NS(=O)(=O)c3cc(C)c(OC)c(C)c3C)c2)nn1", "Potency": "inactive"}, {"smiles": "Cc1ccc2nc(-c3ccncc3)cc(C(=O)Nc3ccc4c(c3)OCCO4)c2c1", "Potency": "inactive"}, {"smiles": "CC(C)c1ccc(NC(=O)CN(C)S(=O)(=O)c2ccc3c(c2)c(=O)n(C)c(=O)n3C)cc1", "Potency": "inactive"}, {"smiles": "Cc1oc(-c2ccccc2F)nc1CN1CCC(C(=O)NCCc2ccc(Cl)cc2)CC1", "Potency": "inactive"}, {"smiles": "Cc1cccc(C(CC(=O)NCC2(c3ccccc3)CCCC2)c2ccccc2)c1O", "note": "(stereo unspecified)", "Potency": "inactive"}, {"smiles": "CCc1ccc(NC(=O)c2nn(-c3ccc(C)cc3)c(=O)n(C)c2=O)cc1", "Potency": "inactive"}, {"smiles": "O=C(CN1C2=NCCN2c2ccccc21)c1cccs1", "Potency": "inactive"}, {"smiles": "CCCCn1c(=O)c2oc3ccccc3c2n(CC(=O)Nc2ccccc2OC)c1=O", "Potency": "inactive"}, {"smiles": "Nc1ccc2c3c(cccc13)C(=O)NC2=O", "Potency": "17.8 µM (active)"}, {"smiles": "CCN1/C(=C/c2ccc3ccc(C)cc3[n+]2CC)Sc2ccccc21", "Potency": "1.12 µM (active)"}, {"smiles": "Cc1ccc(NC(=O)c2cc(S(=O)(=O)NCCC3=CCCCC3)ccc2F)cc1C", "Potency": "inactive"}, {"smiles": "COc1cccc(CNC(=O)C(=O)NCC(c2cccs2)S(=O)(=O)c2ccccc2)c1", "note": "(stereo unspecified)", "Potency": "inactive"}, {"smiles": "COc1cc2c(cc1OC)C(COc1ccc(F)cc1)N(C(=O)c1ccccc1F)CC2", "note": "(stereo unspecified)", "Potency": "inactive"}, {"smiles": "O=C(Nc1ccncc1)c1cc(-c2ccccn2)nc2ccc(Br)cc12", "Potency": "inactive"}, {"smiles": "CN1CCN(c2oc(-c3ccc(COc4ccc(Cl)cc4)o3)nc2C#N)CC1", "Potency": "inactive"}, {"smiles": "Cc1ccc(NC(=O)Cn2c(=O)n(-c3ccccc3)c(=O)c3c4c(sc32)CCCC4)cc1", "Potency": "inactive"}, {"smiles": "CN(C)c1ccc(/C=C2\\NC(=S)N(Cc3ccccc3)C2=O)cc1", "Potency": "7.08 µM (active)"}, {"smiles": "Cc1noc2ncnc(NCc3ccccc3Cl)c12", "Potency": "inactive"}, {"smiles": "CCCCCCc1ccc(O)cc1O", "Potency": "inactive"}, {"smiles": "O=C(NC1CCN(Cc2ccccc2)CC1)c1ccc(Cn2c(=O)c3ccccc3n(Cc3cccc(F)c3)c2=O)cc1", "Potency": "inactive"}, {"smiles": "OCc1cnc(SCc2ccc(F)cc2)n1Cc1ccc(F)cc1", "Potency": "inactive"}, {"smiles": "CN(C)c1ccnc2sc(C(=O)c3ccccc3)c(N)c12", "Potency": "inactive"}, {"smiles": "CCN1C(=O)c2cccc3c(N)ccc1c23", "Potency": "inactive"}, {"smiles": "COc1cc(NC(=O)Cn2c(=O)n(Cc3ccco3)c(=O)c3oc4ccccc4c32)cc(OC)c1", "Potency": "inactive"}, {"smiles": "Cc1ccc(Cl)cc1N1CCN(C(=O)c2cnc3c(-c4ccc(F)cc4)c(C)nn3c2C)CC1", "Potency": "inactive"}, {"smiles": "COc1ccc(CNc2nc(-c3ccc(Cl)cc3)nn2S(=O)(=O)c2ccc(C)cc2)cc1", "Potency": "inactive"}, {"smiles": "CCOC(=O)c1ccc(NC(=O)CC2C(=O)N(c3ccccc3)C(=O)N2Cc2cccs2)cc1", "note": "(stereo unspecified)", "Potency": "inactive"}, {"smiles": "CCc1ccc(C2CC(=O)c3c([nH]c(C(=O)OCc4ccc(C)cc4)c3C)C2)cc1", "note": "(stereo unspecified)", "Potency": "inactive"}, {"smiles": "COc1cccc(C(=O)c2sc3nc(-c4ccccc4)cc(C(F)(F)F)c3c2N)c1", "Potency": "1.58 µM (active)"}, {"smiles": "CCOc1ccccc1C(=O)Nc1ccc(S(=O)(=O)N2CCCCC2c2cccnc2)cc1", "note": "(stereo unspecified)", "Potency": "inactive"}, {"smiles": "COCCCNC(=O)c1ccc(NC(=O)c2nsc3ccccc23)cc1", "Potency": "inactive"}, {"smiles": "CCOC(=O)c1c(C)[nH]c(CCC(=O)NCCCN2CCN(c3cc(C)ccc3C)CC2)c1C", "Potency": "inactive"}, {"smiles": "O=C(/C=C/c1ccccc1)Nc1cc(-c2nc3cc(Cl)ccc3o2)ccc1Cl", "Potency": "inactive"}, {"smiles": "Cc1cccc(NC(=O)CSc2nnc(CNC(=O)c3cccc(C)c3)n2-c2ccccc2)c1", "Potency": "inactive"}, {"smiles": "COc1ccc(Br)cc1/C=N/n1c(C)nnc1C", "Potency": "inactive"}, {"smiles": "Cc1cccc(CCNC(=O)c2ccc3c(c2)nc2n3CCC(C)C2)c1", "note": "(stereo unspecified)", "Potency": "inactive"}, {"smiles": "O=C(NCc1ccccc1Cl)c1cccn1-c1nnc(N2CCCCC2)s1", "Potency": "inactive"}, {"smiles": "CC(C)(C)c1ccc(S(=O)(=O)N2CCN(C(=O)c3cc(-c4ccc(Br)cc4)n[nH]3)CC2)cc1", "Potency": "inactive"}, {"smiles": "CC(C)c1ccc(S(=O)(=O)Nc2ccc(O)c(Sc3nc4ccccc4s3)c2)cc1", "Potency": "inactive"}, {"smiles": "CC(C)c1ccc2oc(-c3cc(NC(=O)c4cccs4)ccc3Cl)nc2c1", "Potency": "inactive"}, {"smiles": "Cc1nn(C)cc1N1C(=O)c2cccc3c(N)ccc(c23)C1=O", "Potency": "inactive"}, {"smiles": "CCOC(=O)c1cccc(NC(=O)Cn2cnc3nc4c(cc3c2=O)CCCC4)c1", "Potency": "inactive"}, {"smiles": "CC(C)(C)c1ccc(C(=O)NCC(c2ccc(Cl)cc2)N2CCOCC2)cc1", "note": "(stereo unspecified)", "Potency": "inactive"}, {"smiles": "Cc1ccc(-c2cnc(NCc3ccc(C(C)C)cc3)n2C)cc1", "Potency": "inactive"}, {"smiles": "O=S(=O)(NCC(c1ccccc1)N1CCc2ccccc21)c1ccccc1", "note": "(stereo unspecified)", "Potency": "inactive"}, {"smiles": "Cc1ccc2nc(/C(C#N)=C/c3ccc(-c4ccc(C(=O)OC(C)C)cc4)o3)[nH]c2c1", "Potency": "1.41 µM (active)"}, {"smiles": "CC(=O)c1ccc(NC(=O)CCc2nc(-c3ccc(C)cc3)no2)cc1", "Potency": "inactive"}, {"smiles": "O=C(N/N=C/C=C/c1ccco1)c1cccs1", "Potency": "17.8 µM (active)"}, {"smiles": "CCCC(=O)Nc1nnc(-c2ccccc2)o1", "Potency": "inactive"}, {"smiles": "CCOc1cc(C(=O)NCCc2csc3nc(-c4ccc(C)cc4)nn23)cc(OCC)c1OCC", "Potency": "inactive"}, {"smiles": "Cc1ccc(S(=O)(=O)N(CC(=O)Nc2ccc(Cl)cc2Cl)c2ccccc2C)cc1", "Potency": "inactive"}]}]}
